PubChem BioAssay (NCI)
About 79,000 compounds went through this panel and 15% of them were active in at least one assay; those are over-represented in the sample as a whole. Unmarked numbers belong to inactive results. Calls of active or inactive are those of the source. Cut-off read from the data, not from the text of the source: active = growth inhibition above about 70%; inactive = the rest.

Key:
[1] = NCI Yeast Anticancer Drug Screen. Data for the rad52 strain (AID 147);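 note: 0% = growth of vehicle-treated control cultures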; conditions: S. cerevisiae rad52 mutant growth inhibition, active compounds read high
Summary of the method: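 Measured: yeast growth inhibition. System: strain with a defined DNA damage repair alteration. Reference: vehicle-treated control cultures.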

[2] = NCI Yeast Anticancer Drug Screen. Data for the wt1 strain (AID 149);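 note: 0% = growth of vehicle-treated wt1 cultures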; conditions: S. cerevisiae wt1 strain (SPY 50644) growth inhibition, active compounds read high
Summary of the method: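 Compounds are added to wt1 yeast cultures. Growth is then measured. Inhibition is expressed relative to vehicle-treated controls.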

[3] = NCI Yeast Anticancer Drug Screen. Data for the rad50EPP+ strain (AID 151);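 note: 0% = growth of vehicle-treated control cultures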; conditions: S. cerevisiae rad50 mutant strain, active compounds read high
Summary of the method: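 One strain with a rad50 alteration (rad50EPP+) was compound-treated, its growth then compared to that of vehicle controls.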

[4] = NCI Yeast Anticancer Drug Screen. Data for the mgt1 strain (AID 153); conditions: S. cerevisiae mgt1 mutant growth inhibition, active compounds read high
Summary of the method: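 After exposure of the mgt1 yeast mutant to compound, growth was measured and reported as inhibition compared with vehicle controls.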

[5] = NCI Yeast Anticancer Drug Screen. Data for the rad50 strain (AID 155);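 note: 0% = growth of vehicle-only cultures of the same strain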; conditions: S. cerevisiae rad50 strain growth inhibition, active compounds read high
Summary of the method: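 Inhibition values express reduced yeast growth in compound-treated cultures relative to vehicle-treated controls.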

[6] = NCI Yeast Anticancer Drug Screen. Data for the mec2-1 strain (AID 157); conditions: S. cerevisiae mec2-1 strain, active compounds read high
Summary of the method: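 Test agents were screened against the mec2-1 yeast strain, with defined DNA repair or cell cycle alteration. Growth was scored as inhibition against vehicle-only controls.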

[7] = NCI Yeast Anticancer Drug Screen. Data for the rad14 strain (AID 159);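 note: 0% = growth of vehicle-treated control cultures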; conditions: S. cerevisiae rad14 strain growth inhibition, active compounds read high
Summary of the method: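 A mutant yeast strain defective in DNA damage repair is treated with compound; inhibition of its growth is scored against untreated, vehicle-exposed cultures.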

[8] = NCI Yeast Anticancer Drug Screen. Data for the sgs1 mgt1 strain (AID 161);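 note: 0% = growth of cultures given vehicle only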; conditions: S. cerevisiae sgs1 mgt1 strain, active compounds read high
Summary of the method: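 Test agents were incubated with a DNA-repair-mutant yeast strain. Growth was then read and compared against vehicle-treated controls.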

[9] = NCI Yeast Anticancer Drug Screen. Data for the CLN2oe strain (AID 163);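 note: 0% = growth of vehicle-only control cultures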; conditions: S. cerevisiae CLN2oe strain, active compounds read high
Summary of the method: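 Here, growth inhibition in a cell-cycle-altered yeast strain after compound exposure was quantified against vehicle control growth.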

[10] = NCI Yeast Anticancer Drug Screen. Data for the cln2 rad14 strain (AID 165);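 note: 0% = growth equal to vehicle treated cultures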; conditions: S. cerevisiae cln2 rad14 strain, active compounds read high
Summary of the method: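 Growth of compound-exposed yeast (cln2 rad14 genotype) measured and expressed as inhibition relative to vehicle.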

[11] = NCI Yeast Anticancer Drug Screen. Data for the bub3 strain (AID 167); conditions: S. cerevisiae bub3 mutant strain, active compounds read high
Summary of the method: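 Steps: expose the mutant yeast strain to compound; grow alongside vehicle-treated cultures; measure growth; express inhibition against the vehicle cultures.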

[12] = NCI Yeast Anticancer Drug Screen. Data for the wt2 strain (AID 169);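 note: 0% = growth of vehicle-treated yeast cultures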; conditions: S. cerevisiae wt2 strain growth inhibition, active compounds read high
Summary of the method: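 Genetically defined yeast strains from a DNA-repair/cell-cycle panel were used. Compound-exposed yeast growth was measured, and the inhibition was calculated relative to vehicle treatment.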

[13] = NCI Yeast Anticancer Drug Screen. Data for the mlh1 strain (AID 171);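 note: 0% = growth of vehicle-treated control cultures of the same strain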; conditions: S. cerevisiae mlh1 strain growth inhibition, active compounds read high
Summary of the method: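 Here the genetically defined yeast mutant is grown with each compound, and the extent to which its growth falls below that of vehicle-exposed cells is reported.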

[14] = NCI Yeast Anticancer Drug Screen. Data for the sgs1 strain (AID 173);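 note: 0% = growth of vehicle-only control cultures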; conditions: S. cerevisiae sgs1 mutant, active compounds read high
Summary of the method: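 Relative growth inhibition, referenced to vehicle, was determined in a yeast strain with a defined alteration affecting DNA damage repair or cell cycle control after compound exposure.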

[15] = NCI Yeast Anticancer Drug Screen. Data for the mlh1 rad18 strain (AID 175); conditions: S. cerevisiae mlh1 rad18 strain growth inhibition, active compounds read high
Summary of the method: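 In this whole-cell yeast screen, a strain with altered DNA damage repair is challenged with compound, and its growth is measured against matched vehicle-treated controls.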

[16] = NCI Yeast Anticancer Drug Screen. Data for the rad18 strain (AID 177); conditions: S. cerevisiae rad18 mutant growth inhibition, active compounds read high
Summary of the method: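 Screen uses a yeast strain with a defined lesion in DNA damage repair; compound effect is read as loss of growth compared to untreated vehicle cultures.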

[17] = at 5.0 µM (retest, dose inferred, filed as 0.5)
[18] = at 50.0 µM (retest, dose inferred, filed as 5.0)

Compound `O=C(O)CCCC1CCCc2c1ccc1ccccc21` (stereo not drawn) has a growth inhibition ([1]; at 1.2 µM) of -2%, a growth inhibition ([1]; at 3.7 µM) of 1% and a growth inhibition ([1]; at 11.0 µM) of 11%. The growth inhibition ([1]; at 33.0 µM) was 74% (active), the growth inhibition ([1]; at 100.0 µM) was 99% (active) and the growth inhibition ([2]; at 1.2 µM) was -3%. It also gave a growth inhibition ([2]; at 3.7 µM) of 2%, a growth inhibition ([2]; at 11.0 µM) of 2% and a growth inhibition ([2]; at 33.0 µM) of 38%. For the same compound, the growth inhibition ([2]; at 100.0 µM) was 99% (active), the growth inhibition ([3]; at 1.2 µM) was 3% and the growth inhibition ([3]; at 3.7 µM) was 8%. For the same compound, the growth inhibition ([3]; at 11.0 µM) was 29%, the growth inhibition ([3]; at 33.0 µM) was 59% and the growth inhibition ([3]; at 100.0 µM) was 81% (active). The growth inhibition ([4]; at 1.2 µM) was -4%, the growth inhibition ([4]; at 3.7 µM) was -3% and the growth inhibition ([4]; at 11.0 µM) was 4%. For the same compound, the growth inhibition ([4]; at 33.0 µM) was 59%, the growth inhibition ([4]; at 100.0 µM) was 99% (active) and the growth inhibition ([5]; at 1.2 µM) was -2%. For the same compound, the growth inhibition ([5]; at 3.7 µM) was 0%, the growth inhibition [5, 17] was 6% and the growth inhibition ([5]; at 11.0 µM) was 8%. For the same compound, the growth inhibition ([5]; at 33.0 µM) was 58%, the growth inhibition [5, 18] was 89% (active) and the growth inhibition ([5]; at 50.0 µM) was 88% (active). For the same compound, the growth inhibition ([5]; at 100.0 µM) was 99% (active), the growth inhibition ([6]; at 1.2 µM) was -2% and the growth inhibition ([6]; at 3.7 µM) was -4%. The growth inhibition [6, 17] was 10%, the growth inhibition ([6]; at 11.0 µM) was 4% and the growth inhibition ([6]; at 33.0 µM) was 47%. For the same compound, the growth inhibition [6, 18] was 95% (active), the growth inhibition ([6]; at 50.0 µM) was 83.6% (active) and the growth inhibition ([6]; at 100.0 µM) was 99% (active). It also gave a growth inhibition ([7]; at 1.2 µM) of 3%, a growth inhibition ([7]; at 3.7 µM) of 7% and a growth inhibition ([7]; at 11.0 µM) of 13%. For the same compound, the growth inhibition ([7]; at 33.0 µM) was 51%, the growth inhibition ([7]; at 100.0 µM) was 99% (active) and the growth inhibition [8, 17] was 13%. For the same compound, the growth inhibition [8, 18] was 86% (active), the growth inhibition ([8]; at 50.0 µM) was 94.3% (active) and the growth inhibition ([9]; at 1.2 µM) was 1%. For the same compound, the growth inhibition ([9]; at 3.7 µM) was -4%, the growth inhibition ([9]; at 11.0 µM) was 13% and the growth inhibition ([9]; at 33.0 µM) was 74% (active). The growth inhibition ([9]; at 100.0 µM) was 99% (active), the growth inhibition [10, 17] was 5% and the growth inhibition [10, 18] was 96% (active). The growth inhibition ([10]; at 50.0 µM) was 90.2% (active), the growth inhibition ([11]; at 1.2 µM) was -4% and the growth inhibition ([11]; at 3.7 µM) was -6%. The growth inhibition [11, 17] was 2%, the growth inhibition ([11]; at 11.0 µM) was 6% and the growth inhibition ([11]; at 33.0 µM) was 61%. For the same compound, the growth inhibition [11, 18] was 85% (active), the growth inhibition ([11]; at 50.0 µM) was 89% (active) and the growth inhibition ([11]; at 100.0 µM) was 99% (active). For the same compound, the growth inhibition ([12]; at 1.2 µM) was -1%, the growth inhibition ([12]; at 3.7 µM) was 1% and the growth inhibition ([12]; at 11.0 µM) was 7%. The growth inhibition ([12]; at 33.0 µM) was 57%, the growth inhibition ([12]; at 100.0 µM) was 99% (active) and the growth inhibition ([13]; at 1.2 µM) was -3%. It also gave a growth inhibition ([13]; at 3.7 µM) of -1%, a growth inhibition ([13]; at 11.0 µM) of 4% and a growth inhibition ([13]; at 33.0 µM) of 60%. The growth inhibition ([13]; at 100.0 µM) was 99% (active), the growth inhibition ([14]; at 1.2 µM) was -1% and the growth inhibition ([14]; at 3.7 µM) was -2%. For the same compound, the growth inhibition ([14]; at 11.0 µM) was 6%, the growth inhibition ([14]; at 33.0 µM) was 64% and the growth inhibition ([14]; at 100.0 µM) was 99% (active). The growth inhibition [15, 17] was 4%, the growth inhibition [15, 18] was 91% (active) and the growth inhibition ([15]; at 50.0 µM) was 91.2% (active). It also gave a growth inhibition ([16]; at 1.2 µM) of -2%, a growth inhibition ([16]; at 3.7 µM) of -2% and a growth inhibition ([16]; at 11.0 µM) of 2%. The growth inhibition ([16]; at 33.0 µM) was 58% and the growth inhibition ([16]; at 100.0 µM) was 98% (active).
